This is an account of results in PubChem BioAssay AID1259343 (VanderVen Lab, College of Veterinary Medicine, Cornell …, 2017).

Screen size: about 6,200 compounds; about 2,900 (47%) were called active. No stated cut-off is given here; in the data, active means inhibition above about 50%; inactive means the rest. The set was probably picked from earlier hits. Some of the results follow.

The assay can be described thus: Mycobacterium tuberculosis growth inhibition, primary screen (AID 1259343). To be noted: inhibition: at 10 µM, hits give high values; outcome: 10 uM.
Turning to `OCC1(CCOc2ccccc2)CCN(c2ncnc3sccc23)CC1`, the inhibition (in general, the relative decrease from the control value, in per cent) is 20.1% (inactive).

As for `O=C(C=Cc1cccs1)NCc1ccc2c(c1)OCO2`, the inhibition was -6.77% (inactive). Take `COC(=O)C1=C(C(=O)OC)SC(=CC(=S)c2ccc(OC)cc2)S1`: the inhibition is 82.8% (active). Next, `O=C(C=Cc1cccs1)NC1CCCCC1`: 37% (inactive); `CCc1ccc(S(=O)(=O)Nc2cccc(-c3nc4cccnc4s3)c2C)s1`: 62.5% (active).

For `COc1cc(C(=O)Nc2ccc(-c3cnco3)cc2)ccc1C`, the inhibition is 49.6% (inactive). Next, `CCNC(=O)c1cc(N2CCC(c3ccc(OC)cc3)C2)ccn1` (stereo unspecified): -14.2% (inactive); `O=[N+]([O-])c1ccc(Sc2nnc(-c3ccco3)o2)c([N+](=O)[O-])c1`: 57.5% (active); `CC(C)c1cc(C(=O)NC2CC2)nn1-c1nc2ccccc2s1`: 94.4% (active).

Regarding `ON=Cc1cccc(OCc2ccccc2)c1`, the inhibition is -7.21% (inactive). For `N#CC(C#N)=NNc1ccc(SC(F)F)cc1` the value was 82.4% (active); for `CCn1ncc(CN2CCCC(C(=O)Nc3cccc(-c4cc5ccccc5[nH]4)c3)C2)c1C` (stereo unspecified), 24.9% (inactive). For `CCCCSC1=C(C#N)C(=O)NC(C)S1` (stereo unspecified) the value was 27.6% (inactive); for `CSc1ccc(-c2csc(N)n2)cc1`, 8.66% (inactive). As for `O=C1NC(=NC2CCCC2)SC1=Cc1cc2c(cc1Br)OCO2`, the inhibition was 63.1% (active). Next, `Cc1ccc(OCc2cc(C(=O)NCc3nc4ccccc4s3)no2)cc1C`: 92.1% (active); `CC(CCc1ccccc1)NC(=O)NCCC1CCCC1` (stereo unspecified): -6.93% (inactive); `O=C(Nc1ccc(-n2cccn2)nc1)C1CC(c2cccc(F)c2)=NO1` (stereo unspecified): 14.1% (inactive). Turning to `CCC(=O)c1ccc(O)c(CC=C(C)C)c1`, the inhibition was 20.6% (inactive). For `Cc1cccc2c(=O)n(CC(=O)NCCc3cccc(F)c3)cnc12` the value was 25.4% (inactive); for `COc1ccccc1Nc1ncc([N+](=O)[O-])cc1[N+](=O)[O-]`, 101% (active); for `CN=c1scc(-c2ccccc2F)n1N=Cc1ccc(SC)cc1`, -1.82% (inactive). Next, `Cc1csc2nc(O)c(C(=O)NCc3ccc(F)cc3)c(=O)n12`: 74.4% (active). In the case of `Cc1cc(=O)[nH]c(-n2nc(-c3cccs3)cc2NC(=O)c2ccccc2C)n1`, the inhibition is 98.2% (active). For `NC(=O)CSc1ccc(-c2cccc(CN3CCOCC3)c2)cc1` the value was 54.4% (active); for `Cc1ccc(C)c(OCCN(C)Cc2nc3ccccc3n2C)c1`, 83.1% (active). Take `CCOC(=O)N1CCC(NS(=O)(=O)CCCOc2ccc(F)cc2)CC1`: the inhibition was 45% (inactive). Take `CCc1c(C)c(C#N)c2[nH]c3ccccc3n2c1=S`: the inhibition was 40.8% (inactive). For `O=C(c1ccc(C(F)(F)F)c(F)c1)N1CCC(Cc2ccc(-n3cccc3)cc2)CC1` the value was 63.9% (active). For `CCCCCc1nnc(NC(=O)Cc2ccccc2)s1` the value was 89.6% (active); for `CCc1ccc(NC(=O)CCn2cnc3c([nH]c4ccccc43)c2=O)cc1`, 95.4% (active). Next, `CNC(=O)COc1ccc(Oc2ccc(C)cc2)cc1`: 25.8% (inactive); `CN(C(=O)c1ccccc1)c1nnc(C23CC4CC(CC(C4)C2)C3)s1`: 70% (active); `COCCNC(=S)NN=C(C)c1ccc(Cl)s1`: 79.3% (active). `O=C(CN1CCN(C(=O)C2CCCO2)CC1)Nc1ccc(-c2ccccc2)cc1` (stereo unspecified): the inhibition was 4.56% (inactive). With `CCOc1ccc(-c2ccc(=O)n(Cc3cc(C)ccc3C)n2)cc1`, the inhibition is -12.8% (inactive). For `Cc1noc(-c2ccc(N3CC[C@@H](c4ccc5c(c4)OCO5)[C@H](O)C3)nc2)n1` the value was 12.9% (inactive); for `COC(=O)C[C@H]1C2(C)CC34OC5(C)O[C@@]6([C@H](OC)C(OC(=O)C(C)C)[C@]7(C)C(/C(=C(/OC)C(C)C)C(=O)O[C@H]7c7ccoc7)[C@@]6(O5)[C@H](OC)[C@@]3(OC)C2OC(C)=O)[C@]14C` (stereo partly specified), 37.5% (inactive); for `NC(CCc1ccccc1)c1csc(Nc2nncc3ccccc23)n1` (stereo unspecified), 81% (active). On to `CCC(C)(C)NC(=O)COC(=O)c1ccc(-c2ccc(O)cc2)cc1`, for which the inhibition is 50.1% (active). Turning to `Cc1cc(N2CCCC2)ccc1NC(=O)c1cccc(NC(=O)OC(C)(C)C)c1`, the inhibition was 20.1% (inactive). In the case of `COc1ccc(CC(N)c2csc(Nc3nncc4ccccc34)n2)cc1` (stereo unspecified), the inhibition is 91.7% (active).

Regarding `Cc1nnc(Sc2cc(=O)oc3ccccc23)s1`, the inhibition is 99.2% (active).

On to `COc1cccc(OC)c1OCCOc1ccc(C)cc1Br`, for which the inhibition was 76.4% (active).

`O=[N+]([O-])c1ccc(NN=CC2CCCCC2)cc1`: the inhibition was 97.8% (active). For `COc1ccccc1C1(O)CCN(CCCn2c3ccccc3c3ccccc32)CC1` the value was 51.9% (active); for `CCCc1nc(CN(C)c2nc(C)nc3sccc23)no1`, 14.1% (inactive); for `CC(C)c1cc(C(=O)N2C[C@@H]3[C@H](C2)[C@H]2CC[C@@H]3O2)cs1`, -8.56% (inactive). For `COc1cccc(CC(=O)N2CCOC(COc3ccc(F)cc3)C2)c1` (stereo unspecified) the value was 24% (inactive); for `O=S(=O)(/C=C/c1ccccc1)Nc1ccc(Cl)cc1F`, 81.5% (active). On to `Cc1cc(=O)[nH]c(-n2nc(C)cc2NC(=O)c2ccccc2)n1`, for which the inhibition was 101% (active). Next, `Brc1ccc(OCc2nnc(-c3cccs3)o2)cc1`: 42.8% (inactive); `c1ccc(N2CCCC2)c(CNc2nc3ccccc3o2)c1`: 34.1% (inactive); `CN(Cc1ccc(O)cc1)C(=O)C1=NOC(c2ccccc2)C1` (stereo unspecified): 66.5% (active). For `NC1=NC(c2ccc(-c3ccccc3)cc2)n2c(nc3ccccc32)N1` (stereo unspecified) the value was 26.9% (inactive). Next, `Cc1ccc(S(=O)(=O)NCC2CCN(c3ccccc3)C2)c(C)c1` (stereo unspecified): 52.8% (active); `O=c1c2ccccc2ncn1CCCCSc1ccccc1`: 89.1% (active); `CCOc1ccc(N2C(=O)C3N=NN(Cc4cccc(C)c4)C3C2=O)cc1` (stereo unspecified): 78.4% (active). For the molecule `C=C(C)CN(CC)c1nc(N)c(C#N)c(C(C#N)Cc2ccc(C)cc2)c1C#N` (stereo unspecified), the inhibition was 21.1% (inactive). For `Cc1cc(=O)[nH]c(-n2nc(C)cc2NC(=O)C2c3ccccc3Oc3ccccc32)n1`, the inhibition was 100% (active). As for `N#Cc1cccc(S(=O)(=O)Oc2ccccc2)c1`, the inhibition was 68.3% (active). For `Cc1ccc(CSc2nc(CC(=O)NC3CC3)cs2)cc1` the value was 50% (inactive); for `C=Cc1ccc(Cn2c(C)c(C(=O)Nc3ccc(OC)cc3)sc2=O)cc1`, 2.61% (inactive); for `Cc1ccc(-n2cc(CN(C)Cc3cccnc3)c(-c3ccc(F)cc3)n2)cc1`, 46.4% (inactive). With `CC1CCCN(S(=O)(=O)NCc2ccccc2Cl)C1` (stereo unspecified), the inhibition is -12.8% (inactive).

Turning to `CCOC(=O)NC(=O)COC(=O)C1(Cc2ccccc2)CCCCC1`, the inhibition is 51.4% (active).

As to `CCOC(=O)C1(Cc2ccc(Cl)cc2)CCN(C(=O)Nc2ccc(Cl)cc2C)CC1`, the inhibition is 1.06% (inactive). Turning to `Cc1ccc(S(=O)(=O)c2nnc(-c3ccccc3)s2)cc1`, the inhibition was 58.3% (active). For `COc1ncc(CN2CCCC(CCc3ccccc3C(F)(F)F)C2)cn1` (stereo unspecified) the value was 77.6% (active).

Take `Nc1c(C=C2C=C([N+](=O)[O-])C=C(Br)C2=O)c(=O)nc2sc(-c3ccccc3)nn12`: the inhibition was 45.7% (inactive). Next, `Clc1ccc(-c2noc(CSc3nncs3)n2)cc1`: -30.4% (inactive); `CC(C(=O)NCc1cccs1)S(=O)(=O)c1ccc(C(F)(F)F)cn1` (stereo unspecified): 14.3% (inactive). Turning to `COc1ccc(CN2CCN(c3ccc(Oc4ccccc4)cc3)C(=O)C2C)cc1` (stereo unspecified), the inhibition was 28.7% (inactive).

For `CCCc1cc(=O)[nH]c(-n2nc(C)cc2NC(=O)CC)n1`, the inhibition is 100% (active). For `Cc1nn(S(=O)(=O)c2cccc([N+](=O)[O-])c2)c(C)c1S(=O)(=O)N1CCCC(C)C1` (stereo unspecified) the value was -15.4% (inactive); for `COc1c(Cl)cc(C(=O)NCC(c2cccc(F)c2)N(C)C)cc1Cl` (stereo unspecified), -3.98% (inactive); for `C=CCN(C(=O)c1ccc(-c2ccc3c(c2)OCCO3)s1)C1CCCCC1`, 45.7% (inactive). In the case of `CC(NC(=O)c1ccc(-c2ccccc2F)s1)C(=O)N1CCCCC1` (stereo unspecified), the inhibition was 18.5% (inactive). As for `c1csc(-c2noc(CSc3nc4ccccc4o3)n2)c1`, the inhibition was 100% (active).

For `O=C(C=Cc1cccs1)c1cccs1`, the inhibition was 15.1% (inactive). Next, `Cc1cc(C)n(C(C)CNS(=O)(=O)c2ccc(C)c(C)c2)n1` (stereo unspecified): -27.8% (inactive); `O=C(Nc1ccsc1C(=O)O)c1ccc(Br)cc1`: 82.5% (active); `CCNC(=S)N1CCN(S(=O)(=O)c2ccc(Cl)s2)CC1`: 99.5% (active). Next, `COc1ccc(C(=O)N2CCCC(C(=O)c3ccc(-c4ccccc4)c(F)c3)C2)o1` (stereo unspecified): “inactive”; `COc1cc(C=Cc2ccc3ccccc3n2)cc(Cl)c1OC`: 26.8% (inactive). Take `CCC1CCCCN1S(=O)(=O)c1ccc(C(=O)Nc2nnc(CSC)o2)cc1` (stereo unspecified): the inhibition was 99.6% (active). As for `COc1ccc2c(c1)OCc1c-2oc2cc(OC)ccc12`, the inhibition is 81.8% (active).

Consider `COc1ccc(NC(=O)Cc2ccccc2F)cc1Cl`, for which the inhibition was 14.2% (inactive). For `Fc1cccc(-c2nnn(CCc3ccccn3)n2)c1` the value was 65.1% (active). For `Cc1cc(C)cc(Nc2ncc([N+](=O)[O-])cc2[N+](=O)[O-])c1` the value was 92.8% (active); for `S=C(NNc1ccccc1)NC12CC3CC(CC(C3)C1)C2`, 84.2% (active). Next, `CC(C)c1cc(=O)[nH]c(-n2nc(-c3cccs3)cc2NC(=O)c2cccs2)n1`: 99.1% (active). As for `NC(=O)C1CCN(c2ccc(S(=O)(=O)C(F)(F)F)cc2)C1` (stereo unspecified), the inhibition was -74.6% (inactive). On to `CN(Cc1ccc(OC(F)F)cc1)S(=O)(=O)c1cccc(C#N)c1`, for which the inhibition is 28% (inactive).

For the molecule `O=c1oc2ccccc2cc1S(=O)(=O)c1ccc(Cl)cc1`, the inhibition is -58.5% (inactive).

With `Cc1cc(NC(=O)c2cccc3ccccc23)n(-c2nc(C)c(C)c(=O)[nH]2)n1`, the inhibition is -30.4% (inactive). Next, `COc1ccc(CC(N)c2csc(Nc3cccc(OC)n3)n2)cc1` (stereo unspecified): 85.1% (active); `Cc1ccc(S(=O)(=O)N(C)CCOc2ccccc2C)s1`: 55.1% (active); `Cc1c(Cc2ccccc2)c(=O)oc2cc(OCC(N)=O)ccc12`: 62.1% (active). As for `c1ccc2[nH]c(-c3ccc(OCc4nc(CC5CC5)no4)cc3)nc2c1`, the inhibition is 10.7% (inactive). For `COc1ccccc1-c1c(C)[nH]n2c(=O)cc(-c3ccc([N+](=O)[O-])cc3)nc12` the value was 77.8% (active); for `COc1ccc(-n2nnnc2SCc2ccc(C#N)cc2)cc1`, 82.8% (active). For `CC1(C)C2CC=C(C=NNC(=O)NC3CCCCC3)C1C2` (stereo unspecified) the value was -4.24% (inactive); for `CCCCC(CC)CNS(=O)(=O)c1cccc(F)c1` (stereo unspecified), 45.9% (inactive); for `CCN=c1scc(-c2ccc(C)cc2)n1N=C(C)c1ccc(C)o1`, 42.6% (inactive). Turning to `CCc1ccc(CN(C)Cc2nc(COc3ccccc3)no2)nc1`, the inhibition was 93.7% (active).
